This is part of a sample that, as a whole, favours compounds with a hit. Of some 83,000 tested, about 20% had one in any assay.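 Cells were grown in 96-well plates and exposed to the test compound at a single concentration for 48 hours; results are reported as percent growth, with values below 10 considered active.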 A number with no mark means an inactive call. Activity calls are given as the source filed them.

In the test the test system is HL-60(TB) leukemia. The test can be described thus: NCI-60 one-dose screen, 48 h (100 = growth as untreated, 0 = no growth, -100 = all killed). The conditions noted are these: 10 µM unless noted.
With `CCCSc1nc(Nc2ccc(S(N)(=O)=O)cc2)c(C#N)c(-c2cc(OC)c(OC)c(OC)c2)n1`, the growth is -40.3% (active). Turning to `O=c1[nH]c2ccc(Cl)cc2cc1CSc1ccc(Nc2nccc(-c3ccc(Cl)cc3)n2)cc1`, the growth is 52.4%. Then `CN1CCc2c(sc3ncnc(N/N=C/c4cccc(Cl)c4Cl)c23)C1`, with -50.9% (active); and `CN(C)c1ccnc(NCCCSC(c2ccccc2)(c2ccccc2)c2ccccc2)c1`, with -59% (active).

On to `O=C1Nc2ccc(Cl)cc2/C1=C/c1ccc(OCc2ccc(Br)cc2F)cc1`, for which the growth is 83.2%.

With `Cc1ccc2sc3c(c2c1)Oc1nc[nH]c(=O)c1C3c1cccc(F)c1` (configuration not stated), the growth was 99.3%. For `COc1ccc2[nH]c(=O)c(CSc3ccc(Nc4nccc(-c5ccc(Cl)cc5)n4)cc3)cc2c1` the value was 86.1%; for `O=c1oc2ccc(-c3ccc(F)cc3F)cc2c(=O)n1-c1ccc(F)c(Cl)c1`, -40.3% (active); for `CN1C(=O)N(C)C2SC(N/N=C/C=C/c3ccccc3)=NC21` (configuration not stated), 30.4%. Then `CC1=C(C(=O)c2ccccc2)C(c2cccc3ccccc23)n2c(nc3ccccc32)N1` (configuration not stated), with 58.6%; and `CCOC(=O)C(Cc1ccccc1)N1C(=O)/C(=C/N2N=C(c3ccc(OC)cc3)CC2c2ccc3ccccc3c2)SC1=S` (configuration not stated), with -18.4% (active); and `CC(C)(C)c1cc(/C=C2\S/C(=N/c3ncn[nH]3)NC2=O)cc(C(C)(C)C)c1O`, with 6.76% (active). Then `COc1ccc(-c2ccc(/C=N/NC(=O)c3[nH]c4ccc(Br)cc4c3-c3ccccc3)o2)cc1`, with 6.17% (active).

`CN1CCc2c(sc3ncnc(N/N=C/c4ccc(Cl)cc4Cl)c23)C1`: the growth is -49.9% (active). For `COc1ccc(-c2c(N)c(=O)n(C)c3ccccc23)cc1` the value was 79.3%; for `c1n[nH]cc1-c1nc2ccc3[nH]ncc3c2c2c1CC1(CCOCC1)CC2`, 26.5%; for `O=C1Nc2cc(-c3ccc(NS(=O)(=O)c4ccc([N+](=O)[O-])cc4)cc3)ccc2/C1=C/c1ccc[nH]1`, 13.7%.

For `CCOC(=O)C1=C(N)N(c2ccccc2)C2=C(C(=O)CC(C)(C)C2)C1c1ccc([N+](=O)[O-])cc1` (configuration not stated), the growth was 92.9%.

Turning to `CN1CCN(Cc2ccc(NC(=O)c3cncc(C#Cc4cnc5ccc(N[C@@H]6CCOC6)nn45)c3)cc2C(F)(F)F)CC1`, the growth was -57.9% (active). On to `CN(C)c1ccc(/C=C/c2n(Cc3ccc4ccccc4c3)c3ccccc3[n+]2Cc2ccc3ccccc3c2)cc1`, for which the growth is -47.1% (active). In the case of `O=C(NO)c1ccc(CNC(=O)[C@H]2Cc3c([nH]c4ccccc34)[C@H](c3ccccc3)N2)cc1`, the growth was 0.371% (active). Turning to `O=C(/C=C/Nc1ccccc1)c1ccc2c(c1)Nc1ccccc1S2`, the growth was 90.9%. For `O=[N+]([O-])c1cccc(-c2nnc3c(/C=C/c4ccccc4O)nc4ccccc4n23)c1` the value was 52.5%. `CN1CCN(C(=O)Oc2cc3c(c4ccccc24)[C@H](CCl)CN3C(=O)c2cc3cc(OCCCN4CCC4)ccc3[nH]2)[C@H]2CSSC[C@H]21`: the growth was -22.8% (active). For `N#C/C(=C/c1ccc([N+](=O)[O-])cc1)c1nnc(NC(=O)c2ccc(-n3c(=O)[nH]c4ccccc4c3=O)cc2)s1` the value was 99.3%. With `COc1c(F)ccc(C(=O)Nc2ccc3nc(NC(=O)C4CCCN(S(=O)(=O)c5cccc(Br)c5)C4)sc3c2)c1F` (configuration not stated), the growth is 80.6%. Turning to `O=C(Nc1nc2ccc([N+](=O)[O-])cc2s1)Nc1ccc(Cl)cc1Cl`, the growth is 50.1%.

Source of the values: PubChem BioAssay (NCI).
